Rows were chosen to be rich in hits. Some 3.5% of all compounds tested hit in one or more screens of this group.
MITF inh – inhibitors of human MITF; O75030; 0.91% of 650,000 active; AlphaScreen MITF homodimerization, bead proximity signal; inhibition, % at 2.6 µM; AID 1259374; in the data active means inhibition above about 50%
FBW7 activator – activators of human E3 ligase FBW7. Q969H0. AID 1259310. normalized activity (activation), % at 26.1 µM. 0.13% of 650,000 active. AlphaScreen FBW7–phospho-cyclin E peptide binding, activator screen; in the data active means normalized activity above about 1.9%;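 further: purified mutant Fbw7 with reduced substrate affinity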
Target sequence (Q969H0 whole entry, looked up): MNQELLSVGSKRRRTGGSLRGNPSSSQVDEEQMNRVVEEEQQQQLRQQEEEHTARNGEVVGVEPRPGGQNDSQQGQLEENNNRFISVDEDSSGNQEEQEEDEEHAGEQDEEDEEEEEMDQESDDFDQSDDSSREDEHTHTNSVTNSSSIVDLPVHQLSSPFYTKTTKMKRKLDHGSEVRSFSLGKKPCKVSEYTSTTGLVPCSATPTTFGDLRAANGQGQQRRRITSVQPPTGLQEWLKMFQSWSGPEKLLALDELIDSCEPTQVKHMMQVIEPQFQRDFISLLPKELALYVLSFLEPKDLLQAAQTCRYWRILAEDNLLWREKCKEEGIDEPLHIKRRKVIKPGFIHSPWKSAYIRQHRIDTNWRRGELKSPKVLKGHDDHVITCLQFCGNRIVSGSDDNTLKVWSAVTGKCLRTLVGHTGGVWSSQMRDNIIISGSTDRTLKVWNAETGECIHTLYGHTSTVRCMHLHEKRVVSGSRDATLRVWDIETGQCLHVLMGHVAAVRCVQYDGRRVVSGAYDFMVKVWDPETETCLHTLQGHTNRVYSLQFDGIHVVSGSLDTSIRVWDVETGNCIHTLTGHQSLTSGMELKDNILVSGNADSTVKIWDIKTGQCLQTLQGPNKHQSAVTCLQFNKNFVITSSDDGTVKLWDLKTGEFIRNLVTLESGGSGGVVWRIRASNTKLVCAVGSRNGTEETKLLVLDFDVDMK
TEAD-YAP block – TEAD-YAP interaction inhibition; AID 1259422; HEK-TIYL cells, TEAD-Gal4/YAP UAS-luciferase luminescence; inhibition, % at 9.12 µM; 1.4% of 640,000 active; in the data active means inhibition above about 32%
GPR151 activ – activates the human receptor GPR151 | Q8TDV0 | PathHunter beta-arrestin GPR151 cells, luminescence | activation, % at 11.2 µM | 1% of 650,000 active | AID 1508602; in the data active means activation above about 4.9%
Of the large screens only hits and unclear results are named; the others gave an inactive call.

O=C(O)C1CCCN(c2nn3cc(-c4ccc(F)cc4)nc3s2)C1 (stereo not drawn)	TEAD-YAP block 85
Cc1ccc(Nc2nc(CSc3nnc(N)s3)cs2)cc1	TEAD-YAP block 44
Cc1cc(=O)oc2c1ccc1oc(C(=O)c3ccccc3)c(-c3ccccc3)c12	TEAD-YAP block 72.0
CC(C)C[C@@H](NC(=O)[C@H](Cc1ccccc1)NC(=O)c1cnccn1)B(O)O	TEAD-YAP block 62
COc1cc(Nc2nc3c(NCCc4ccc(O)cc4)ncnc3n2C(C)C)cc(OC)c1OC	TEAD-YAP block 31.9
C=CCN1C(=O)/C(=C/c2ccco2)S/C1=N/S(=O)(=O)c1cccs1	none
Cc1ccc2oc(-c3ccc(N4CCC(C)CC4)c([N+](=O)[O-])c3)nc2c1	TEAD-YAP block 93
O=C1CC(c2cccc3ccccc23)C2=C(CCCC2=O)N1 (stereo not drawn)	none
O=c1c(-c2ccc3c(c2)OCCO3)coc2cc(O)ccc12	TEAD-YAP block 55
COC(=O)C1=C(C)Nc2ncnn2C1c1cccc(OC)c1 (stereo not drawn)	none
COc1cccc(-c2nc(-c3ccccn3)no2)c1	TEAD-YAP block 86.3
COCCNCCCCOc1c(C)cccc1C(C)(C)C	none
CCCc1cc(N2CCN(c3ccc(OC)cc3)CC2)n2cnnc2n1	TEAD-YAP block 42
CCOC(=O)c1ccc(N2NC(=O)/C(=C/c3cc([N+](=O)[O-])cc(OC)c3O)C2=O)cc1	none
O=C(C1CCN(S(=O)(=O)c2ccc(F)cc2)CC1)N1CCCCC1	none
COC(=O)C(CC(C)C)NC(=O)Cc1ccc(F)cc1 (stereo not drawn)	none
CCN(CC(=O)Nc1ccccc1C(F)(F)F)CC(=O)Nc1cccc2ccccc12	none
CCOC(=O)N1CCC(n2c(SCC(=O)Nc3ccc(C)cc3)nc3ccccc3c2=O)CC1	TEAD-YAP block 55.4
OCCNc1nc(Nc2ccc3ncccc3c2)nc2c1ncn2-c1ccccc1	TEAD-YAP block 45
COC(=O)C1=C(C)NC2=C(C(=O)CC(c3ccccc3)C2)C1c1cc(OC)ccc1OC (stereo not drawn)	TEAD-YAP block 33
COc1ccc(COC(=O)C2=C(C)NC3=C(C(=O)CC(C)(C)C3)C2c2ccc(OC)cc2)cc1 (stereo not drawn)	none
COc1ccc(CC(=O)N2CCN(c3cccc(C)c3C)CC2)cc1	none
COc1cc(/C=C2\C(=O)ON=C2C)ccc1OCCc1ccccc1	TEAD-YAP block 38.1
O=C(Nc1ccc(S(=O)(=O)N2CCCCC2)cc1)c1ccc(CN2CCc3ccccc3C2)cc1	TEAD-YAP block 65.0
CCCSC1=C(C#N)C(c2ccc(C)o2)CC(=O)N1 (stereo not drawn)	none
Brc1ccc2ncnc(NCCc3ccccc3)c2c1	TEAD-YAP block 64.4
O=C(N/N=C/c1cc(Cl)cc(Br)c1O)c1cccnc1	MITF inh 64, TEAD-YAP block 79
COc1cc([N+](=O)[O-])ccc1NC(=O)NCc1ccccc1F	none
Nc1cccc(-c2nc(NCCN3CCOCC3)c3ncn(-c4ccccc4)c3n2)c1	TEAD-YAP block 58
Cc1ccc(N2C(=O)c3ccccc3C2O)nc1 (stereo not drawn)	TEAD-YAP block 78
CCC(C(=O)O)N1C(=O)COc2ccc(Cl)cc21 (stereo not drawn)	none
COc1ccccc1-c1csc(NC(=O)/C=C/c2ccccc2)n1	none
O=[N+]([O-])c1cccc(C2Nc3cc(Cl)ccc3S(=O)(=O)N2)c1 (stereo not drawn)	none
CC(C)(C)c1ccc(C(=O)Nn2c(C3CCCCC3)nc3ccccc3c2=O)cc1	none
COc1cccc(/C=N/NC(=S)Nc2cccc(F)c2)c1O	MITF inh 58, TEAD-YAP block 40
Cc1ccnc(NC(c2cc(C)ccc2O)c2ccc3cccnc3c2O)c1 (stereo not drawn)	none
O=C(Nc1sc2c(c1C(=O)O)CCCC2)c1ccc(Br)cc1	none
COc1cc(C(=O)Nc2ccc(C)c(C)c2)cc(OC)c1OC	none
CCOC(=O)c1c(N)sc2c1CCC/C2=N\O	TEAD-YAP block 53
O=C(N/N=C/c1ccc(O)cc1O)c1ccc(I)cc1	TEAD-YAP block 45.5
CCOc1ccc(C(NC(C)=O)c2cc(Cl)c3cccnc3c2O)cc1 (stereo not drawn)	none
NS(=O)(=O)c1cccc(Nc2nccc(-c3ccccc3)n2)c1	TEAD-YAP block 91
Cc1cc(C(=O)N/N=C/c2ccc(O)c(O)c2O)c2ccccc2n1	MITF inh 82
Cn1cc(-c2ccc3cnc(Nc4ccc(-n5ccnc5)cc4)nc3c2)cn1	TEAD-YAP block 72
CCOC(=O)C1CCN(C(=O)c2ccc(N3CC4CC(C3)c3cccc(=O)n3C4)c(NC(=O)c3ccc(F)cc3)c2)CC1 (stereo not drawn)	none
O=C(N/N=C/c1ccccc1F)/C(=C/c1ccccc1O)NC(=O)c1ccccc1	TEAD-YAP block 89
COc1ccc(/C=N/Nc2ncnc3nc[nH]c23)c(OC)c1	TEAD-YAP block 38
CC(C)(C)c1nn2cnnc2n(/N=C/c2ccccc2I)c1=O	none
CC(O)c1ccc(N2Cc3ccccc3C2=O)cc1 (stereo not drawn)	TEAD-YAP block 56
Nc1ccc2oc(-c3cc(I)ccc3Cl)nc2c1	TEAD-YAP block 34
O=C1NC(=O)/C(=C/c2ccc(OCc3ccc(C(=O)O)cc3)c(Cl)c2)S1	none
Cc1cccc(OCC(=O)Nc2nccs2)c1C	TEAD-YAP block 32
Cn1c(Nc2nc(Nc3ccc(N4CCOCC4)cc3)c3ncn(-c4ccccc4)c3n2)nc2ccccc21	TEAD-YAP block 32.6
Cn1cc(-c2ccc(Nc3ncc4ccc(-c5cnn(CCN6CCOCC6)c5)cc4n3)cc2)cn1	TEAD-YAP block 51
Cc1ccc(C(=O)/C=C/Nc2cccc(O)c2)cc1	TEAD-YAP block 92
Cc1ccc(NC(=O)Cn2c(C)cc(=O)c3ccccc32)cc1C	TEAD-YAP block 45
CCn1c(=O)c(C(=O)/C(C#N)=C/c2ccc3c(c2)OCO3)c(N)n(Cc2ccccc2)c1=O	none
CCOC(=O)C1(Cc2ccc(Cl)cc2)CCN(CC)CC1	none
Cc1cccc(Cn2c(NCCO)nc3c2c(=O)n(C)c(=O)n3C)c1	TEAD-YAP block 42.3
Cn1c(Nc2nc(NCCc3ccc(O)cc3)c3ncn(-c4ccccc4)c3n2)nc2ccccc21	none
COC(=O)CSc1nnc(CNC(=O)c2cccc(C)c2)n1C	none
COc1ccc(-c2nnc(SCC(=O)NCc3cccs3)nc2-c2ccc(OC)c(OC)c2)cc1OC	TEAD-YAP block 56
Cn1c(=O)oc2cc(C(=O)CSc3nnnn3-c3ccccc3)ccc21	none
Oc1ccc(/C=N/Nc2ncc(C(F)(F)F)cc2Cl)c(O)c1O	MITF inh 66
Cc1cccc(Nc2nc(N3CCOCC3)c3ccccc3n2)c1	TEAD-YAP block 38
COc1cc(-c2nc(Nc3ccc(OCc4ccccc4)cc3)c3ccccc3n2)cc(OC)c1OC	none
Oc1cccc2ccc(/C=C/c3ccc4c(c3)OCCO4)nc12	TEAD-YAP block 92
Cc1ccc(OCC(=O)Oc2ccc(N3C(=O)C4C5CCC(C5)C4C3=O)cc2)cc1C (stereo not drawn)	none
CC(=O)OC1C(=O)c2c(C)noc2CC1(C)C (stereo not drawn)	none
Cn1ncc2c(N3CCN(Cc4ccc5c(c4)OCO5)CC3)ncnc21	none
NC(c1nc2ncc(-c3ccncc3)cc2[nH]1)c1ccc(F)cc1F (stereo not drawn)	FBW7 activator 3.5
COc1cc(NC(=O)c2cnc(N3CCN(c4ccccn4)CC3)s2)cc(OC)c1OC	TEAD-YAP block 41
Brc1c(OCc2nc(-c3ccncc3)no2)ccc2ccccc12	none

Compound activity (PubChem BioAssay)
